# Source: the supplement of paper PMC12808144
# Unmarked numbers belong to inactive results.
# Experiments:
# Mel-DCC-11 = experiment: cell viability relative to DMSO control (fraction of DMSO control); higher = less cytotoxic, active = 0.5 or less; conditions: 1 µM; 120 h
# Outline: (§1)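 A library of 315 approved anti-cancer drugs (TargetMol) was acoustically pre-spotted into 384-well plates and tested at 1 µM in duplicate for 120 h. Cells were added in 40 µl per well: NHEM-hTERT immortalized melanocytes at 2500/well, and patient-derived Mel-DCC-11 and its resistant subline Mel-DCC-11-R at 1500/well. The subline was tested both alone and with 8 µM of its selecting drug. Viability was read by ATPlite 1step luminescence, normalised to DMSO controls and averaged over duplicates.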
# NHEM-hTERT = experiment: as above; conditions: 1 µM; 120 h
# Outline: as §1
# Mel-DCC-11-R = experiment: cell viability relative to DMSO control (fraction of DMSO control); higher = less cytotoxic, active = 0.8 or less; conditions: 1 µM, 120 h
# Outline: as §1
SMILES,cell viability (Mel-DCC-11),cell viability (NHEM-hTERT),cell viability (Mel-DCC-11-R; vemurafenib co-treatment 0 µM),cell viability (Mel-DCC-11-R; vemurafenib co-treatment 8 µM)
CN(C)C/C=C/C(=O)Nc1cc2c(Nc3ccc(F)c(Cl)c3)ncnc2cc1O[C@H]1CCOC1 [Afatinib],0.77,1.01,,
C[C@@H](CN1CC(=O)NC(=O)C1)N1CC(=O)NC(=O)C1.Cl [Dexrazoxane HCl],1.21,1.2,1.09,1.13
COC(=O)[C@]12CCC(C)(C)C[C@H]1[C@H]1C(=O)C=C3[C@@]4(C)C=C(C#N)C(=O)C(C)(C)[C@@H]4CC[C@@]3(C)[C@]1(C)CC2 [Bardoxolone Methyl],0.711,0.0925 (active),,
Nc1nc(F)nc2c1ncn2[C@@H]1O[C@H](CO)[C@@H](O)[C@@H]1O [Fludarabine],1.15,0.934,,
CC(=O)O.CC(C)C[C@H](NC(=O)[C@@H](COC(C)(C)C)NC(=O)[C@H](Cc1ccc(O)cc1)NC(=O)[C@H](CO)NC(=O)[C@H](Cc1c[nH]c2ccccc12)NC(=O)[C@H](Cc1cnc[nH]1)NC(=O)[C@@H]1CCC(=O)N1)C(=O)N[C@@H](CCCN=C(N)N)C(=O)N1CCC[C@H]1C(=O)NNC(N)=O [Goserelin acetate],1.22,1.07,,
CS(=O)(=O)c1ccc(C(=O)Nc2ccc(Cl)c(-c3ccccn3)c2)c(Cl)c1 [Vismodegib],0.785,0.961,,
CO[C@H]1C[C@@H]2CC[C@@H](C)[C@@](O)(O2)C(=O)C(=O)N2CCCC[C@H]2C(=O)O[C@H]([C@H](C)C[C@@H]2CC[C@@H](O)[C@H](OC)C2)CC(=O)[C@H](C)/C=C(\C)[C@@H](O)[C@@H](OC)C(=O)[C@H](C)C[C@H](C)/C=C/C=C/C=C/1C [Rapamycin],1.24,0.819,1.54,0.783 (active)
